From the supplement of paper PMC3334620
The full ranking holds about 33,000 sequences; the median of “E-score (-0.5 to 0.5)” is about -0.0014, and the highest 2% start at about 0.25. For the sample, the highest values were picked, then their nearest neighbours and some sequences at random.

Target: T1, Cad1 (UniProt P24813)
T1 sequence: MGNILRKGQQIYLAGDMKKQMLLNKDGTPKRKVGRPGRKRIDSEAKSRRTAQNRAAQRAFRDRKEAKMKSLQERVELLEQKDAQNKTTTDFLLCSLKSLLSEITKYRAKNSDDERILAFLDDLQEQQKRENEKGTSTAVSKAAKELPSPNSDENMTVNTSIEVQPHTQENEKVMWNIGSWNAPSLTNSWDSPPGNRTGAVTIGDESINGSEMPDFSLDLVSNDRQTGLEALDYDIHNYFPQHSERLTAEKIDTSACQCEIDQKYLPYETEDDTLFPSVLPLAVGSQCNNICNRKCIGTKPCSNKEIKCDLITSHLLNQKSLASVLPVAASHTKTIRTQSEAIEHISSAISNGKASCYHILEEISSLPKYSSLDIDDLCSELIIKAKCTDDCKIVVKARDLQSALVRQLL
Assay: PBM E-score (8-mer binding enrichment) (E-score (-0.5 to 0.5)); higher = stronger / more preferred TF binding
Conditions: protein concentration: 100 nM; construct: GST-full length
Summary of the method: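 Masliner-normalised scans of fluorescent anti-GST signal were the basis for scoring. That signal came from GST-tagged yeast transcription factors applied at about 100-200 nM to double-stranded universal all-10-mer Agilent arrays on fresh or once-stripped slides. Each ungapped eight-base word, pooled with its reverse complement, received an E-score from the Universal PBM Analysis Suite.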

| Sequence | PBM E-score |
| --- | --- |
| GCTTTGAA | 0.108 |
| AATAAGCT | 0.234 |
| TACATGTA | 0.27 |
| ATTCCGCA | -0.0887 |
| TGGAACAA | 0.144 |
| CTCAGCAA | 0.106 |
| ATGCCAAT | -0.0122 |
| CTCGATTC | 0.0642 |
| CTTTGTAA | 0.333 |
| CCCGGGTC | -0.242 |
| ATTAATCG | 0.234 |
| CTTTATTA | 0.18 |
| AGCCATAT | -0.0728 |
| GCGGTAGA | -0.0737 |
| ACTATTGG | 0.025 |
| CTGAGGCC | -0.0469 |
| ATTGATTA | 0.286 |
| AAAAGTGT | -0.074 |
| GTGCATCA | 0.128 |
| CCTAATAA | 0.0868 |
| GTTGTTAA | 0.259 |
| AGTACACA | 0.0961 |
| CGACCGAG | -0.0641 |
| ATAAGATA | 0.264 |
| CGTACCAG | -0.0767 |

| Sequence | PBM E-score |
| --- | --- |
| AGCGCTGA | 0.258 |
| GTTATTAA | 0.291 |
| ATGAGGAC | -0.0183 |
| CCAGCCCG | -0.102 |
| ACGTAAGT | -0.102 |
| TCATATGA | 0.321 |
| ACCGAGAT | 0.0127 |
| CCTAATTC | -0.115 |
| GTGCCGAA | -0.0386 |
| AAAAATTG | -0.134 |
| CTCTCTTC | -0.215 |
| TAACCCGA | -0.00699 |
| ATAGGTGA | -0.0537 |
| ACGCGTAA | 0.176 |
| CGCGCTAG | 0.238 |
| CCCAAGAA | 0.0477 |
| GCCCATAC | -0.1 |
| ATCGCATA | 0.0254 |
| CTGTAGCC | -0.0863 |
| GGAACCGA | 0.0676 |
| TCATGACA | 0.301 |
| CCGATGAG | 0.0417 |
| GTCATGAC | 0.288 |
| ATAAGCGC | 0.139 |
| CTTTGTAC | 0.0743 |

| Sequence | PBM E-score |
| --- | --- |
| ATGAGTAA | 0.286 |
| ACAATAGA | -0.144 |
| ACTCCCGA | 0.0151 |
| AATAAGAA | 0.252 |
| CCTTATAG | -0.219 |
| CAAGCTTG | -0.294 |
| AGTTATAA | -0.037 |
| AATTATCT | 0.282 |
| AGCGATCG | 0.216 |
| GCCGGGAC | -0.0972 |
| ACGCTTTA | 0.0919 |
| CAATTTAA | 0.156 |
| GTAAATTA | -0.053 |
| ATAGACCG | -0.0498 |
| CGGCTTTA | -0.151 |
| CCTGTGCC | -0.136 |
| GAGACGTA | -0.0175 |
| GCTAGTCA | -0.0828 |
| GGTTGAGA | -0.224 |
| ATTCCCCG | -0.0432 |
| CAGGGTCC | -0.134 |
| TATTAACA | 0.25 |
| GAATTATA | 0.19 |
| ATGAAAAA | 0.27 |
| ACCAATAG | -0.201 |

| Sequence | PBM E-score |
| --- | --- |
| AAATTAAG | 0.0523 |
| CACGCGAA | 0.0527 |
| ATGACATC | 0.232 |
| ATTATAAT | 0.227 |
| AGTTCATG | 0.265 |
| AGTCAGGA | 0.141 |
| CAAACTAC | -0.0121 |
| GCGCGCAA | 0.303 |
| CCCTCCCG | -0.226 |
| AAGACCTT | -0.0766 |
| CTTTAATC | -0.00133 |
| TCTTAGCA | -0.0984 |
| AAATGATT | 0.261 |
| CTCAATTC | 0.066 |
| AAAGATAC | -0.051 |
| AAACCGCG | 0.271 |
| CATTTTTC | 0.124 |
| ATCGATGA | 0.13 |
| GACCAAGC | 0.0511 |
| TCGATTAA | 0.301 |
| AATATTTA | 0.213 |
| GAACGAAA | -0.0129 |
| GTATATAC | -0.0771 |
| CTAATAAA | 0.0515 |
| AGTCCTTG | -0.0247 |

| Sequence | PBM E-score |
| --- | --- |
| ATTAATCA | 0.436 |
| AACTTATT | 0.142 |
| AAGTAAGA | -0.215 |
| GTATCAAC | -0.0681 |
| ACTAACAT | 0.255 |
| ACAAACTC | 0.052 |
| GTCAGCAA | 0.295 |
| CTCGGATA | 0.193 |
| CTTGAATA | 0.118 |
| CTTAATCA | 0.141 |
| AGCCTACC | -0.282 |
| CTTGCTAA | -0.13 |
| CGATCACG | 0.273 |
| CCCACTCA | -0.193 |
| GACTAACA | 0.218 |
| AATCGTGC | 0.276 |
| GGCAGTCA | -0.00415 |
| TAGTAAGA | 0.265 |
| CAACACTA | 0.19 |
| GGTAAGCA | 0.257 |
| TCCAAGAA | -0.0134 |
| CTTAACTA | 0.283 |
| CAGGATCA | -0.0245 |
| TCAGAGAA | -0.0244 |
| ATGGTCTC | 0.102 |

| Sequence | PBM E-score |
| --- | --- |
| ACAAACAC | 0.262 |
| AGTGGTAC | -0.103 |
| AAGCGCTG | 0.212 |
| ACGAAAAC | 0.259 |
| ACGCGCGC | 0.216 |
| AGCTGCGC | 0.0681 |
| TTAGCTAA | 0.298 |
| ACTGGTCA | -0.0283 |
| CGATATTA | 0.352 |
| TCTAAAAA | -0.0235 |
| ATTCCCTG | 0.117 |
| ACTTAGTC | -0.016 |
| AGTTAAAA | 0.14 |
| CTCATTCA | 0.0583 |
| GCATGACA | 0.0476 |
| CGGAAACG | -0.0175 |
| CAACCAAA | 0.0894 |
| AAAATTCA | 0.284 |
| AATAATTC | 0.18 |
| CCATCATA | -0.27 |
| GAAATCGA | 0.0829 |
| TACGCTCA | -0.0567 |
| CCAAGACC | -0.0342 |
| AATTCCAC | 0.111 |
| CTCAATGC | -0.134 |

| Sequence | PBM E-score |
| --- | --- |
| AAAATTGT | 0.167 |
| ACGAGACC | -0.00034 |
| CGCTGACG | 0.0393 |
| GTAAGCAC | 0.163 |
| ATTATTCG | 0.195 |
| AGAGCCGG | -0.167 |
| AGATCCCT | -0.312 |
| CATTCGTC | 0.0375 |
| ATTCCGGG | 0.122 |
| CAACGTTC | -0.009 |
| CTGTTGGC | -0.202 |
| GTCCGGAC | 0.319 |
| AAAAATTT | 0.269 |
| AACAAATA | 0.186 |
| CACTAGAC | -0.0989 |
| ATAGTTCA | 0.0339 |
| GGCCTTGA | 0.0013 |
| TGTAGAAA | -0.18 |
| ATACGCAA | 0.119 |
| AAGTGCTA | -0.257 |
| AAACAAAA | -0.0143 |
| ATCGGATA | 0.276 |
| ACTTACTA | 0.184 |
